Compound activity: PubChem, several laboratories
NadD block – inhibitors of S. aureus NadD, primary screen, biochemical, colorimetric, uHTS; Nicotinate-nucleotide adenylyltransferase NadD (Staphylococcus aureus N315); purified NadD enzyme, colorimetric absorbance read-out; inhibition, % at 20 µM; actives 0.78% (n = 360,000); in the data active = inhibition above about 26%
rCAG binder – binders of r(CAG) RNA repeats, primary screen, biochemical, fluorescence; actives 1.3% (n = 370,000); inhibition, % at 3 µM; r(CAG) RNA repeat, TO-PRO-1 dye displacement fluorescence;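 active = inhibition above the plate cutoff, the mean of all test compounds on that plate plus 3 SD, cut at about 35% in these data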;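 also: higher means more dye released from RNA so lower well fluorescence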
bovine MsrA act – bovine MsrA enzyme activators, primary screen, biochemical, absorbance, HTS; Methionine sulfoxide reductase A (Bos taurus); purified bovine MsrA, absorbance read-out; activation, % at 10.6 µM; actives 0.3% (n = 360,000); AID 602163, 2012; in the data active = activation above about 7.5%
MsrA inhibitor – bovine MsrA enzyme inhibitors, primary screen, biochemical, absorbance, HTS. Methionine sulfoxide reductase A (Bos taurus). purified bovine MsrA, absorbance read-out. inhibition, % at 15.5 µM. actives 0.75% (n = 360,000). AID 651718, 2012; in the data active = inhibition above about 4.5%
Large screens that a line does not name were inactive. An excerpt weighted towards active compounds, which were near 2.7% of everything screened.

CCN(c1cccc(C)c1)S(=O)(=O)c1cc2c3c(c1)CCN3C(=O)CC2	none
CCOC(=O)N1CCC(Nc2c(Nc3cccc(CC)c3)c(=O)c2=O)CC1	MsrA inhibitor 4.6
O=C(N=Nc1c(O)[nH]c2ccc(Cl)cc12)c1cc(-c2cccs2)nc2ccccc12	NadD block 33.5
COc1cc(Cl)c(C)cc1NC(=O)c1ccc2c(SCC(=O)O)c3c(nc2c1)CCCC3	none
O=S(=O)(Nc1cccc(CO)c1)c1cccs1	none
CC1=C(C#N)C(=O)NC(=O)/C1=C\c1ccc(-c2cc(C)c(C)cc2[N+](=O)[O-])o1	rCAG binder 55, MsrA inhibitor 9.0
COc1cccc(N=CC2=C(O)CCCC2=O)c1	none
COCCNC(=O)C1(C)CCCN(C(=O)c2cccc(C#N)c2)C1 (centres undefined)	none
CCOC(=O)c1sc(=S)n(-c2ccc(OC)cc2)c1C	none
O=c1c2ccccc2oc2cc(NCCCN3CCOCC3)ccc12	MsrA inhibitor 4.6
CCCC(=O)Nc1nc2ccc(OC)cc2s1	none
CCOc1cc(/C=C2\CCC/C(=C\c3cc(Cl)c(O)c(OCC)c3)C2=O)cc(Cl)c1O	NadD block 46.1
CC(=O)CC[C@H]1CC[C@]2(CCCN(S(=O)(=O)c3ccccc3)C2)O1	none (no result: NadD block, bovine MsrA act, MsrA inhibitor)
CC1(C(=O)NS(=O)(=O)c2cccs2)CCN1C(=O)C1(c2ccccc2)CCCC1 (centres undefined)	none
C/C(=N\NC(=O)c1ccncc1)c1ccc(N(C)C)cc1	MsrA inhibitor 4.7
O=C(CCN1C(=O)/C(=C/C=C/c2ccccc2)SC1=S)Nc1ccccn1	NadD block 37.0
O=C(O)CN1C(=O)/C(=C\C(Br)=C\c2ccccc2)SC1=S	rCAG binder 49.7
Cn1c(CNC(=O)C(Cc2ccccc2)NC(=O)c2cccc(F)c2)cc(=O)n(C)c1=O (centres undefined)	none
O=C(COc1ccc(S(=O)(=O)N2CCCC2)cc1)N1CCCCC1	none
CC1COc2c(N3CCN(C)CC3)c(F)cc3c(=O)c(C(=O)O)cn1c23 (centres undefined)	bovine MsrA act 8.8
CN1CCN(C2=C(NS(=O)(=O)c3ccccc3)C(=O)c3ccccc3C2=O)CC1	bovine MsrA act 15.4 (no result: rCAG binder, MsrA inhibitor)
CO/N=C(/C(=O)N[C@@H]1C(=O)N2C(C(=O)O)=CCS[C@H]12)c1cnc(N)s1	NadD block 39.2 (no result: rCAG binder, MsrA inhibitor)
CCOc1ccc(-c2noc(-c3ccncc3)n2)cc1OCC	none
COC(=O)CSc1nc(N)c2c3c(sc2n1)C(c1ccccc1)SC(c1ccccc1)C3 (centres undefined)	NadD block 49.7 (no result: rCAG binder, MsrA inhibitor)
Cc1ccc(S(=O)(=O)C(C#N)c2nc3ccccc3nc2N2CC(C)OC(C)C2)cc1C (centres undefined)	rCAG binder 39
Cc1ccc(S(=O)c2ccc([N+](=O)[O-])c3nonc23)cc1 (centres undefined)	rCAG binder 63.4
Cc1ccsc1/C=N/n1c(-c2cc(-c3ccccc3)n[nH]2)n[nH]c1=S	none
Cc1noc(C)c1COc1ccc(C(=O)N2CCC(C(N)=O)CC2)cc1	none
COc1cc(/C=N/NC(=O)c2ccc(F)cc2)ccc1OC(=O)c1ccco1	none
COc1cc(/C=C2/SC(=S)N(CC(=O)O)C2=O)ccc1OCC(=O)Nc1ccc(C)c(C)c1	NadD block 30.4
Cc1ccc(N2CCN(C3=NC(=O)/C(=C\c4cn[nH]c4-c4ccccc4)S3)CC2)cc1	NadD block 42.3
CCCCCN(C(=O)Cc1c(C)n(CCCCC)c2ccccc12)c1ccc(Oc2cccnc2)c(C)c1	none (no result: NadD block, bovine MsrA act)
Oc1ccc(/C=N/Nc2nc(-c3cccnc3)nc3ccccc23)c(O)c1	NadD block 39.3
COc1cccc2sc(Nc3nc(-c4ccccn4)cs3)nc12	NadD block 34.8 (no result: rCAG binder, MsrA inhibitor)
COC(=O)c1sc(=S)n(-c2cc(F)ccc2F)c1N	MsrA inhibitor 4.6
CCC(Sc1nnc(-c2ccco2)n1C)C(=O)Nc1nnc(C)s1 (centres undefined)	none
N#Cc1c(NC(=O)CCN2C(=O)c3ccccc3C2=O)oc(-c2ccccc2)c1-c1ccccc1	none
CN(C)c1ccc(C=c2c3cc([N+](=O)[O-])ccc3n3c2cc(-c2ccccc2)[n+]3C)cc1	NadD block 48
Cc1cc2nc(N)sc2cc1[N+](=O)[O-]	MsrA inhibitor 5.2
O=C(NCc1ccco1)/C(=C/c1ccccc1)NC(=O)c1ccco1	none
COc1cccc(/C=N/NC(=O)c2nc(-c3ccccc3)cc(-c3ccccc3)n2)c1O	NadD block 29.2
